# In all, about 39,000 sequences were measured (“fluorescence intensity (a.u.)”: median about 4,300, highest 2% from about 39,000 on). Shown is part of a subset that was picked to be rich in the highest values.
# Biological target: T1, OsSMF1 (Oryza sativa, UniProt Q6ZLB0 1-436)
# T1 sequence: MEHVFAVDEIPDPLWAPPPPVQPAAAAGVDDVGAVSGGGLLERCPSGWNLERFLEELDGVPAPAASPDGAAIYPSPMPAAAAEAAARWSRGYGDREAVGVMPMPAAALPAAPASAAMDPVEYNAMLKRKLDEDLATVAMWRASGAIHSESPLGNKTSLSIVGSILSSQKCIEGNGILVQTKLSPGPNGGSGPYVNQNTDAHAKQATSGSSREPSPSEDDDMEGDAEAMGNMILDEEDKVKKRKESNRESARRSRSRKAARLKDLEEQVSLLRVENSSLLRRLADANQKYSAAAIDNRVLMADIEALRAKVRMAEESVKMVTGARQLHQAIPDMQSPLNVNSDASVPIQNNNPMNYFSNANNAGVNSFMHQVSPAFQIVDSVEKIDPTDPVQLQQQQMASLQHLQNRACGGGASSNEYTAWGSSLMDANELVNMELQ
# Experiment: protein-binding microarray (RPBM); PBS, 2% BSA, 51.3 ng/ul salmon testes DNA, 50 uM zinc acetate, 200 nM TF, 25 C, 1 h; high values mean tight binding
# Conditions: protein: recombinant; tags: N-terminal polyhistidine and DsRed monomer fusion (pET32a); chain copies: 2; label: CyDye5-dUTP incorporated in the synthesized complementary strand; 3' TTTTT single-stranded linker to array surface; dsDNA, one strand shown
# Method in brief: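 Per-feature fluorescence intensity (arbitrary units), read on an Axon 4000B scanner, is the binding signal. Transcription factors carrying an N-terminal polyhistidine tag and DsRed fusion were expressed in E. coli BL21-CodonPlus and purified on Ni–NTA. A custom Agilent array, made double-stranded by primer extension with Cy5-dUTP and blocked with 2% BSA, was incubated with 200 nM protein in PBS, 2% BSA, salmon testes DNA and 50 µM zinc acetate at 25 °C for 1 h and then washed.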
row,Sequence,binding signal
1,AACTAATGAATAGTGTGACGTATTGCCGAAATTTCTCAACCGGAGTCACCTAGTGCAG,7380 fluorescence intensity (a.u.)
2,GCCCGGAAGCTAGCGCCTCGTCGACTTGGGCGGCGGCTGACGGAGTCACCTAGTGCAG,18000 fluorescence intensity (a.u.)
3,TCACGCGTAGCTTCGCCGCTACGTGGCCTCGCGCACGTTACGGAGTCACCTAGTGCAG,5500 fluorescence intensity (a.u.)
4,TCTCTCTCATCCTTCCAATCGATCTCCTCGACCTGCTATGCGGAGTCACCTAGTGCAG,3440 fluorescence intensity (a.u.)
5,CTTCTCTTATTGTTTGTGTCATTTTCATTTATGTCCTTGTCGGAGTCACCTAGTGCAG,3940 fluorescence intensity (a.u.)
6,GCGTGTGCATCTGCCATGTAATCCAAAATATAGCCATGAACGGAGTCACCTAGTGCAG,3660 fluorescence intensity (a.u.)
7,CATCTATCATATAACAACAACACAATGACACAACACTGGACGGAGTCACCTAGTGCAG,4510 fluorescence intensity (a.u.)
8,GGATCCCATTAACACGTGTCACCGTGGCATGCCACGTCATCGGAGTCACCTAGTGCAG,51400 fluorescence intensity (a.u.)
9,AGAAAACCTACACCCCGGGCTTCCGTTGCAACGTGACAACCGGAGTCACCTAGTGCAG,13300 fluorescence intensity (a.u.)
10,GACAAAGTCACACTGTCACACGTATTACCGGTTACAAACTCGGAGTCACCTAGTGCAG,3940 fluorescence intensity (a.u.)
11,CACGTAAGCGTCACGTCAATGCCACGTGGGACGGTGACCTCGGAGTCACCTAGTGCAG,27900 fluorescence intensity (a.u.)
12,CAGAGTTCCGTTCTGAATTTCTGGTGAGTCATCTGCTGAACGGAGTCACCTAGTGCAG,8920 fluorescence intensity (a.u.)
13,AGTTGATAGGAGTAGCTTGAAGAAGCAGAGACAGCTAGATCGGAGTCACCTAGTGCAG,37600 fluorescence intensity (a.u.)
14,TCGCCGCCGCGGCCGCCTCCACCTCATCATCTCCCACCTCCGGAGTCACCTAGTGCAG,7900 fluorescence intensity (a.u.)
15,GCTGCTCTCTCTCTCTCTCTCTCCCATCTCGTCCTCGCTTCGGAGTCACCTAGTGCAG,19400 fluorescence intensity (a.u.)
16,CCGCGTCCGTACTCTCTAGCCTGCGGGTAAGCAACGAACTCGGAGTCACCTAGTGCAG,45200 fluorescence intensity (a.u.)
17,GCTTTGCATAGGCACTTTCAAAACTAGATATTAGTAACGCCGGAGTCACCTAGTGCAG,51000 fluorescence intensity (a.u.)
18,ACACGCCACGCCGCCACCTCCACTTCGTTAACCCTTCTCCCGGAGTCACCTAGTGCAG,5410 fluorescence intensity (a.u.)
19,ACCTGCCCAACCCCAACCCCAACCCTCTCCTCTCCGCCCACGGAGTCACCTAGTGCAG,3710 fluorescence intensity (a.u.)
20,AGGGGCGGAGGGCAGCGATTTTGGTTGGTAGTAGTACGGGCGGAGTCACCTAGTGCAG,3610 fluorescence intensity (a.u.)
21,GGATCCGGGCATCTGGCTGCCCCGCCGCCACTCCGCCTAGCGGAGTCACCTAGTGCAG,3330 fluorescence intensity (a.u.)
22,CGGGCGACGCCGGTGCTGGCGCCAGCGTGGGGCCGCGACGCGGAGTCACCTAGTGCAG,4780 fluorescence intensity (a.u.)

row,Sequence,binding signal
1,TGGTGCGCTCGTTAAGCCAGCTCGGTTTATGTTAGATCATCGGAGTCACCTAGTGCAG,3210 fluorescence intensity (a.u.)
2,CGTCGGCGGCGGCGGAGGGGAGGACGACGTGGTCGACCTCCGGAGTCACCTAGTGCAG,3590 fluorescence intensity (a.u.)
3,CTCAAAACCACACCGTTAAATGTTTTACCCTACTCTCGTACGGAGTCACCTAGTGCAG,39200 fluorescence intensity (a.u.)
4,AAGCGCGCGCCTCGCCACCTCACCCGAAGAAATTCCCCACCGGAGTCACCTAGTGCAG,4140 fluorescence intensity (a.u.)
5,ACATACATATATATATATATATATACATACATATATATATCGGAGTCACCTAGTGCAG,3740 fluorescence intensity (a.u.)
6,ATCTAGACACGCGCGCGCGCGCGCACATATATATATATATCGGAGTCACCTAGTGCAG,42600 fluorescence intensity (a.u.)
7,ATTCTGTCTCCTTTGCCTGTCGTCACGCTGTCATCACGCTCGGAGTCACCTAGTGCAG,4480 fluorescence intensity (a.u.)
8,TCACCCCTGAGAAAGACACGTCTTTCTGGTTTAATCCATTCGGAGTCACCTAGTGCAG,3620 fluorescence intensity (a.u.)
9,TGTATGTCGGGTTGTCGATGATCAAGCCAGTGACACGCTTCGGAGTCACCTAGTGCAG,4000 fluorescence intensity (a.u.)
10,ACACGGATCGAACCCCTCCTCCCCGCCACGTCACCGATCCCGGAGTCACCTAGTGCAG,38700 fluorescence intensity (a.u.)
11,TTTTAGCCTCCTTTTGGTTAATCTTTGTTTGATCCAAGAACGGAGTCACCTAGTGCAG,10200 fluorescence intensity (a.u.)
12,GATCAGATCGCACGCTGAGACGTATAGACGACGTGGGTCCCGGAGTCACCTAGTGCAG,4650 fluorescence intensity (a.u.)
13,CCTCCATCTATGTCCTGCTGTCCAACATCTACGCGGATGCCGGAGTCACCTAGTGCAG,3820 fluorescence intensity (a.u.)
14,CATCTAATTGCCACATAAGCGCCACGTCAACGACACGTTGCGGAGTCACCTAGTGCAG,41300 fluorescence intensity (a.u.)
15,ACGAATTTATTAAGCCTAATTAATCCGTTATTAGCAAATGCGGAGTCACCTAGTGCAG,6210 fluorescence intensity (a.u.)
16,GCCTCACAACCCGCATGGACACTGACATCGGCATCATCATCGGAGTCACCTAGTGCAG,4260 fluorescence intensity (a.u.)
17,GGCGAAGAATGCAGACATGACACGGACCCATCGACGCGGGCGGAGTCACCTAGTGCAG,3340 fluorescence intensity (a.u.)
18,TGAATCCACAGCCACGCCACGCGGCCCATGCCTACGCCTCCGGAGTCACCTAGTGCAG,4000 fluorescence intensity (a.u.)
19,TTGTTGAAGCAGTTTAATGTTAATAGTATACTAACATTAACGGAGTCACCTAGTGCAG,28600 fluorescence intensity (a.u.)
20,AAAGATCAGAGAGACTACTAATCCGGTTTATTTACTGGCACGGAGTCACCTAGTGCAG,44100 fluorescence intensity (a.u.)
21,TGTGGACAATGCTAGAAAGTCTTACATTGTCAAACGGATGCGGAGTCACCTAGTGCAG,39500 fluorescence intensity (a.u.)

# Reference: publication PMC7819943, “Rice protein-binding microarrays: a tool to detect cis-acting elements near promoter regions in rice”
